Compound activity from PubChem.
This is a sample that favours compounds with a hit; in the whole collection about 3.6% have one here.
mHTT-CaM PPI inh: disrupts binding of mutant huntingtin to calmodulin. actives 3.6% (n = 190,000). inhibition, % at 15 µM. AID 1671202. AlphaScreen His-mHTT/GST-CaM binding, luminescence;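 further: 0% = both proteins with DMSO and 100% = one protein alone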
Pf apPOL inh: Pf-apPOL DNA polymerase inhibition. Recombinant Pf-apPOL, molecular beacon fluorescence, 1.5 h. inhibition, % at 10 µM. actives 0.25% (n = 210,000). AID 1794808
Numbers without * were called inactive; i = inactive; · = not tested or not shown. No stated cut-off is given here; in the data, active means inhibition above about 50%; inactive means the rest.

SMILES	mHTT-CaM PPI inh	Pf apPOL inh
O=C(NCc1csc(C2CCN(S(=O)(=O)c3ccc(Cl)s3)CC2)n1)C1CC1	-1	-4
O=C(NCc1cc(-c2ccco2)on1)c1ccc(F)c(F)c1	-4	1
CC(C)(C)n1nc2c(c1NC(=O)c1cccc(Cl)c1)CSC2	39	-7
O=C(NCCc1nnc2ccc(SCc3ccccn3)nn12)c1ccccc1	-22	-2
COc1ccc(N2CC(c3nnc(NC(=O)c4ccccc4)o3)CC2=O)cc1 (stereo not drawn)	19	1
CC1=NN(c2ccccc2)C(=O)C1	·	-3
COc1cc(/C=C2/C(=O)N(c3cccc(Br)c3)N=C2C)cc(OC)c1O	88*	-3
Cc1ccc(-c2nc3n(n2)C(=O)CC(c2ccco2)S3)cc1 (stereo not drawn)	5	-2
COc1ccc(C=C2Oc3c(ccc(O)c3CN3CCN(CCO)CC3)C2=O)cc1OC	3	-17
CC1=NN(c2ccc(Br)cc2)C(=O)/C1=C/c1ccc(-c2ccc3c(c2)C(=O)NC3=O)o1	6	-1
O=C(Nc1ccccc1)N1CCN(C(C(=O)N2CCCC2)C2CCCC2)CC1 (stereo not drawn)	12	-3
CC1CCN(C(=O)CSc2cn(Cc3ccc(F)cc3)c3ccccc23)CC1	83*	-2
Cc1ccc(CNC(=O)CSc2nc3nc(C)cc(C)n3n2)cc1	4	-8
COc1ccc(C2Oc3c(OC)cccc3C3CC(c4cccs4)=NN32)cc1 (stereo not drawn)	50*	-15
COc1ccccc1NC(=O)N1CCc2[nH]cnc2C1c1ccccn1 (stereo not drawn)	36	-4
COc1ccccc1C(=O)Nc1ccccn1	-8	1
Cc1ccc(=O)n(CCNC(=O)Cc2cn(C)c3ccccc23)n1	-5	2
N#Cc1c(N)nc(SCC(=O)c2ccc(Br)cc2)c(C#N)c1-c1ccccc1	-8	-12
O=C(c1cc(F)ccc1F)N1CCC(n2nc(-c3ccsc3)ccc2=O)CC1	98*	0
COc1ccc(C=C2Oc3c(CN4CCCC4)c(O)cc(C)c3C2=O)c(OC)c1	10	-7
COc1cccc(NC(=O)CSc2nc(CC(=O)Nc3ccc(F)c(F)c3)cs2)c1	2	-2
CC1=CCC2C(C)(C)C(=O)CCC2(C)C1COc1ccc2ccc(=O)oc2c1 (stereo not drawn)	·	-12
CC(C)(C)NC(=O)N1CCN(Cc2nc3cccnc3n2-c2ccccc2)CC1	-1	-1
O=C(NC(Nc1ccccc1)C(Cl)(Cl)Cl)c1cc([N+](=O)[O-])cc([N+](=O)[O-])c1 (stereo not drawn)	59*	2
COc1ccc(C2=NC3(CCCCC3)N(CC(=O)Nc3ccc(F)c(Cl)c3)C2=O)cc1	100*	-6
SMILES	mHTT-CaM PPI inh	Pf apPOL inh
COc1ccc(CSc2nnc(N)s2)cc1	-1	-13
CCOc1ccccc1NC(=O)c1c(NCc2ccccn2)sc2c1CCCCC2	73*	-22
CCn1cc(CC(=O)N2CCN(c3ccccc3)CC2)c2cccnc21	13	-5
CC(NC(=O)C1CCN(c2nccn3nc(-c4ccccc4)cc23)CC1)c1ccccc1 (stereo not drawn)	49	4
CN=C1S/C(=C\c2ccc(OCc3cccc(C(=O)O)c3)c(Br)c2)C(=O)N1C	20	-4
COc1cccc(CN2CCN(S(=O)(=O)c3ccccc3[N+](=O)[O-])CC2)c1OC	12	-7
CCCN1CCN(C(=O)c2cc3cn(C4CCCC4)cc3s2)CC1	40	-3
COc1ccc(C=C2Oc3c(ccc4c3CN(Cc3ccccn3)CO4)C2=O)cc1	100*	-31
O=[N+]([O-])c1ccc(C2Nc3ccccc3-c3nc4ccccc4n32)cc1 (stereo not drawn)	54*	-3
Cc1ccc(C(O)C#CC(O)(c2ccccc2)c2ccccc2)o1 (stereo not drawn)	58*	-9
CCOc1cc(C=O)cc(Cl)c1OCc1ccccc1F	-13	-16
Cc1ccc(NC(=O)c2cc3n(n2)C(C(F)(F)F)CC(c2ccc4c(c2)OCO4)N3)cc1 (stereo not drawn)	11	-4
Cc1ccnc(NC(c2ccsc2)c2ccc3cccnc3c2O)c1 (stereo not drawn)	100*	-1
Cc1nc(C(=O)N(C)C)c(C)n1C1CCN(C)CC1	-1	-4
CC(C(=O)NCCc1c[nH]c2ccccc12)C1CCN(S(=O)(=O)c2cccs2)CC1 (stereo not drawn)	6	-2
COc1ccc(NC(=O)C2CC(=O)N(CCc3c[nH]c4ccc(C)cc34)C2)cc1 (stereo not drawn)	36	-2
Cc1cccc(CNC(=O)c2nn(C)c3c2CN(C(=O)COc2cccc(C)c2)CC3)c1	76*	-5
O=C(CN1C(=O)C(c2ccc(F)cc2)=NC12CCCCC2)Nc1ccc(F)c(Cl)c1	95*	-6
CCOc1ccc(CNS(=O)(=O)c2ccc3[nH]c4c(c3c2)CCCC4)cc1OC	59*	0
N=c1c(C(=O)NCc2ccccc2)cc2c(=O)n3ccccc3nc2n1Cc1ccco1	85*	11
O=C(Oc1ccc(-c2ccc(OC(=O)c3ccccc3Cl)cc2)cc1)c1ccccc1Cl	·	2
COc1ccc(-c2[nH]ncc2-c2ccc(F)cc2)c(O)c1	39	-6
CCC(=O)NC(c1ccc(C)cc1)c1cc([N+](=O)[O-])c2cccnc2c1O (stereo not drawn)	100*	-5
COc1ccccc1N(CC(O)COc1ccc(C)cc1)S(=O)(=O)c1ccccc1 (stereo not drawn)	52*	0
O=C(c1cccnc1)N1CCN(c2ccc([N+](=O)[O-])cc2)CC1	-1	0
SMILES	mHTT-CaM PPI inh	Pf apPOL inh
O=C(CCC1CCCC1)Oc1ccc2c(=O)c(-c3nc4ccccc4s3)coc2c1	-7	-4
CC(C)CCSc1nc(N)c2c3c(sc2n1)COC(C)(C)C3	1	-33
Cc1[nH]n2c(=O)cc(-c3ccccc3)nc2c1-c1ccccc1	11	-5
O=C(Cc1ccccc1)Nc1ncc(S(=O)(=O)c2ccc([N+](=O)[O-])cc2)s1	1	-4
COc1ccc(NC(=O)C2CC(=O)N(CCc3c[nH]c4ccc(Cl)cc34)C2)c(OC)c1 (stereo not drawn)	77*	-3
CC(C)NC(=O)N1CCc2[nH]cnc2C1c1ccccc1 (stereo not drawn)	3	-5
CN(C)C(=O)Cn1c(=O)c2cccn2c2ccc(F)cc21	-5	2
CC1CCC(C(C)C)C(OCC(O)CN2CCN(Cc3ccccc3)CC2)C1 (stereo not drawn)	21	0
CCc1ccc(C(=O)N2C(C(=O)N3CCN(C)CC3)COC23CCCCC3)cc1 (stereo not drawn)	2	-2
CC(=O)c1cccc(NC(=O)Cc2c(C)nc(SCc3cccc(Cl)c3)[nH]c2=O)c1	51*	-5
CN(C)c1ccc(/C=C2N=C(/C=C/c3cccc([N+](=O)[O-])c3)OC\2=O)cc1	-2	-2
COc1ccc(-c2cn3c(n2)c(=C2CCCN2)c(=O)n3-c2ccccc2)cc1	63*	-7
COc1ccc(C2=NC(C(C)C)NC(c3ccccc3O)C2)cc1OC (stereo not drawn)	78*	-4
O=C1NN(c2cccc(Br)c2)C(=O)/C1=C/c1ccccc1	19	-1
O=C(Nc1cccc(Cl)c1)c1cc(S(=O)(=O)NCCc2ccccc2)ccc1F	51*	-4
C=CCOc1ccc(/C=C2/C(=O)N(c3ccc(Cl)c(C(=O)O)c3)N=C2C)cc1OC	6	4
CCC(=O)N1CCc2c(C(=O)NC3CC3)cccc21	-4	-4
COc1ccc(OC)c(CNc2sc3c(c2C(=O)Nc2cc(OC)ccc2OC)CCC3)c1	66*	-16
COc1cc2c(cc1OC)C(C(=O)N(C)Cc1ccccc1)C1c3ccccc3CCN1C2=O (stereo not drawn)	20	-5
O=C(c1ccsc1)N1CCc2cc(-c3csc(C4CC4)n3)ccc21	4	-6
